Experiments:
Assay in all cases: DAPPL (digital affinity profiling via proximity ligation, sequencing); 10 mM Tris-HCl pH 7.5, 50 mM NaCl, 1 mM DTT, 4% glycerol, room temperature, 30 min; GST-TFs on glutathione beads, 16-mer random dsDNA library, 0.1% formaldehyde crosslink after washing; high values mean tight binding
FLI1 = target: T1, FLI1 (Homo sapiens, UniProt Q01543 1-452); conditions: protein: recombinant; tags: N-terminal GST; dsDNA, one strand shown
T1 sequence: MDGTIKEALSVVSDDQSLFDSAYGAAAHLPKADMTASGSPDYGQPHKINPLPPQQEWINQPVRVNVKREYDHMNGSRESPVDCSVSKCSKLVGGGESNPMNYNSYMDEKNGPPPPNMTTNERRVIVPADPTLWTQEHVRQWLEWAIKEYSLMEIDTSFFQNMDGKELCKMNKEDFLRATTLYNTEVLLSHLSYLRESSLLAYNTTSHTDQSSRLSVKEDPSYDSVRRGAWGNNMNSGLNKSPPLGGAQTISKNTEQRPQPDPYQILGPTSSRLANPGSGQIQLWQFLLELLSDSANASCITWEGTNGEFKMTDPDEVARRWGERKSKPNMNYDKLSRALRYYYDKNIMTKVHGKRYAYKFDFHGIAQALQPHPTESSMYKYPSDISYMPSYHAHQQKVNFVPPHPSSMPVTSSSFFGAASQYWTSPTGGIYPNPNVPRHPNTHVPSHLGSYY
How it was run: (§1)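 The binding signal reported is, for every hexamer, its read frequency for a factor over its read frequency for the tag-only sample. Reads came from pools of yeast-expressed, GST-fused human transcription factors on glutathione beads, barcoded with DNA and mixed with that sample, which were incubated with 200 nmole of a random double-stranded 16-mer DNA library in Tris/NaCl/DTT/glycerol buffer at room temperature for 30 min. After washing, the pools were crosslinked with 0.1% formaldehyde, proximity-ligated with BsaI/T4 ligase for 1 h at 37 °C, PCR-amplified and sequenced on an Illumina NextSeq500.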

GABPA = target: T2, GABPA (Homo sapiens, UniProt Q06546 1-454); conditions: protein: recombinant; tags: N-terminal GST; dsDNA, one strand shown
T2 sequence: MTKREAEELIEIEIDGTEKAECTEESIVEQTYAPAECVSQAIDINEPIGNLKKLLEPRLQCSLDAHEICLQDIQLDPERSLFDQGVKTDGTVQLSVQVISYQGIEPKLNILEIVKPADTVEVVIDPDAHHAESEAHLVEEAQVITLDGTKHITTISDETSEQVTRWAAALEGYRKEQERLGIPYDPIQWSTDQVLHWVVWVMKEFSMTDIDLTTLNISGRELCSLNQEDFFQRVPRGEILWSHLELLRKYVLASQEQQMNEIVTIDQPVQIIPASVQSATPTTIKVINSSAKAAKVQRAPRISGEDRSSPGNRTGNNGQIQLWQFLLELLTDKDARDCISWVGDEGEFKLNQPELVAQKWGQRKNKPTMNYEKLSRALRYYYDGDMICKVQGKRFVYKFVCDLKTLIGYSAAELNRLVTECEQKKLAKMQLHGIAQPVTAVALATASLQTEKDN
How it was run: as §1

ERG = target: T3, ERG (Homo sapiens, UniProt P11308 1-479); conditions: protein: recombinant; tags: N-terminal GST; dsDNA, one strand shown
T3 sequence: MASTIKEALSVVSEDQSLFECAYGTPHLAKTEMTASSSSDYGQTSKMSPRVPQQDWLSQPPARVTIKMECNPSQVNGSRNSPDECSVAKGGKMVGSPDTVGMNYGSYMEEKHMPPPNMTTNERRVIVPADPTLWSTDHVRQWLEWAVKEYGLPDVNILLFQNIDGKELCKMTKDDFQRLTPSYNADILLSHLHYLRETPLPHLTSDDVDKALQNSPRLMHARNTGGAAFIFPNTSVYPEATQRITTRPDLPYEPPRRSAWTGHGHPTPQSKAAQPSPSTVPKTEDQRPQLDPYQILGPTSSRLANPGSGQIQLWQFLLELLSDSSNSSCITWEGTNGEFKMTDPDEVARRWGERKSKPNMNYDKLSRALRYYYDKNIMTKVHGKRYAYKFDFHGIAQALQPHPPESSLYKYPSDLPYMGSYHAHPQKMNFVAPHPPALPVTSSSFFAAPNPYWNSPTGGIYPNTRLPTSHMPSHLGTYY
How it was run: as §1

ELF1 = ELF1 (Homo sapiens, UniProt P32519 1-619); conditions: protein: recombinant; tags: N-terminal GST; dsDNA, one strand shown
How it was run: as §1

EHF = target: T4, EHF (Homo sapiens, UniProt Q9NZC4 1-300); conditions: protein: recombinant; tags: N-terminal GST; dsDNA, one strand shown
T4 sequence: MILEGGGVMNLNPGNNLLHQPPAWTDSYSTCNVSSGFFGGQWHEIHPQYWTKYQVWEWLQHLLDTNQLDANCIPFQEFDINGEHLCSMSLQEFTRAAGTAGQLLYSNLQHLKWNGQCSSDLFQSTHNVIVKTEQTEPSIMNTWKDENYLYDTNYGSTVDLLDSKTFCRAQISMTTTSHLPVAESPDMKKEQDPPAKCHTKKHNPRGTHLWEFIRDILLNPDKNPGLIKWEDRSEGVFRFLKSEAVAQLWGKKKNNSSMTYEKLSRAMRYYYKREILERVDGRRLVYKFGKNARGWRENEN
How it was run: as §1

SPI1 = SPI1 (Homo sapiens, UniProt P17947 1-270); conditions: protein: recombinant; tags: N-terminal GST; dsDNA, one strand shown
How it was run: as §1

SPIB = SPIB (Homo sapiens, UniProt Q01892 1-262); conditions: protein: recombinant; tags: N-terminal GST; dsDNA, one strand shown
How it was run: as §1

FEV = target: T5, FEV (Homo sapiens, UniProt Q99581 1-238); conditions: protein: recombinant; tags: N-terminal GST; dsDNA, one strand shown
T5 sequence: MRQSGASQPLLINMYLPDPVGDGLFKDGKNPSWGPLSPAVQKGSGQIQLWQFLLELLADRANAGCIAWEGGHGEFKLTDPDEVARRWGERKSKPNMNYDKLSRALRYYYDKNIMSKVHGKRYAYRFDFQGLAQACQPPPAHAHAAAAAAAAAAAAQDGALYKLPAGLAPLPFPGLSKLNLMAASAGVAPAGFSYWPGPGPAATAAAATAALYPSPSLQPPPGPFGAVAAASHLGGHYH
How it was run: as §1

ETV5 = ETV5 (Homo sapiens, UniProt P41161 1-510); conditions: protein: recombinant; tags: N-terminal GST; dsDNA, one strand shown
How it was run: as §1

HSF1 = HSF1 (Homo sapiens, UniProt Q00613 1-529); conditions: protein: recombinant; tags: N-terminal GST; chain copies: 3; dsDNA, one strand shown
How it was run: as §1

SPIC = target: T6, SPIC (Homo sapiens, UniProt Q8N5J4 1-248); conditions: protein: recombinant; tags: N-terminal GST; dsDNA, one strand shown
T6 sequence: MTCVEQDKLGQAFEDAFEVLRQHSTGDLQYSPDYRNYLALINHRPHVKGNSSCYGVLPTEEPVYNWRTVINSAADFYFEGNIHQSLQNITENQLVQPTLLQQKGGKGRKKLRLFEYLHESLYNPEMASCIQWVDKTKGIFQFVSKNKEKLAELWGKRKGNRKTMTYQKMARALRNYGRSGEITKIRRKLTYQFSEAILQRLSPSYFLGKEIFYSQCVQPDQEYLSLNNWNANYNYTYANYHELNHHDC
How it was run: as §1

ELF4 = ELF4 (Homo sapiens, UniProt Q99607 1-663); conditions: protein: recombinant; tags: N-terminal GST; dsDNA, one strand shown
How it was run: as §1

ELK4 = target: T7, ELK4 (Homo sapiens, UniProt P28324-2 1-405); conditions: protein: recombinant; tags: N-terminal GST; dsDNA, one strand shown
T7 sequence: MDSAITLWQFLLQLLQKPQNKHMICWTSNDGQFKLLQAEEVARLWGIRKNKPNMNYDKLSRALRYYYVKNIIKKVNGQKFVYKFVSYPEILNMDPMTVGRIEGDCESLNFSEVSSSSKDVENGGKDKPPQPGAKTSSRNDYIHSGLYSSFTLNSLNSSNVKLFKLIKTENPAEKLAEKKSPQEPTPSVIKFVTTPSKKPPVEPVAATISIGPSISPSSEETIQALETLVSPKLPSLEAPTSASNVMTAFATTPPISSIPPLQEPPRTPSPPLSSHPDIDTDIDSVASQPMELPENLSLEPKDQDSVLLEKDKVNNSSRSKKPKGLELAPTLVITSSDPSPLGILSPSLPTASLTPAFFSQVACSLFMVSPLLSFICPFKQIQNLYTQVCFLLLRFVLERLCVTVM
How it was run: as §1

ETV2 = target: T8, ETV2 (Homo sapiens, UniProt O00321 1-342); conditions: protein: recombinant; tags: N-terminal GST; dsDNA, one strand shown
T8 sequence: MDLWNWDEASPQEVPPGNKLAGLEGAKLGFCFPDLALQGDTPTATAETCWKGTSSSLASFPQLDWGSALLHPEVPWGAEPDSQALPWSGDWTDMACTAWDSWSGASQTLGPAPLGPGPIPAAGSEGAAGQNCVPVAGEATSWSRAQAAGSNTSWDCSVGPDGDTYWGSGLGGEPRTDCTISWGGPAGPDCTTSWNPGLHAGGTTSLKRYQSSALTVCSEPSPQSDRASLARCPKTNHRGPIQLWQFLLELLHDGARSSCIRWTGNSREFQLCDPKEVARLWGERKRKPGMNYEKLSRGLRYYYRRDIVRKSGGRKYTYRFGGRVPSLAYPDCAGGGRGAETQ
How it was run: as §1

ELF3 = target: T9, ELF3 (Homo sapiens, UniProt P78545 1-371); conditions: protein: recombinant; tags: N-terminal GST; dsDNA, one strand shown
T9 sequence: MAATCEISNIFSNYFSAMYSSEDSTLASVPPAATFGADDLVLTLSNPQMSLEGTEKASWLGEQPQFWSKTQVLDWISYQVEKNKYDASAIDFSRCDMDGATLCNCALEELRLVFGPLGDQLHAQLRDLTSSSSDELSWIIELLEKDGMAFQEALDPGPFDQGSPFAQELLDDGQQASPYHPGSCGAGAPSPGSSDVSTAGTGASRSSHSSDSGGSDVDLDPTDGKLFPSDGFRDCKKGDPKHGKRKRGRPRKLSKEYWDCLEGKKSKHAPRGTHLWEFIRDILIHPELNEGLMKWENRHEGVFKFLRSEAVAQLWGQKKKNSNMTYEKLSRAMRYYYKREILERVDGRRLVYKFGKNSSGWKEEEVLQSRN
How it was run: as §1

ETV1 = ETV1 (Homo sapiens, UniProt P50549 1-477); conditions: protein: recombinant; tags: N-terminal GST; dsDNA, one strand shown
How it was run: as §1

Sequence of SPIB (Q01892 whole entry): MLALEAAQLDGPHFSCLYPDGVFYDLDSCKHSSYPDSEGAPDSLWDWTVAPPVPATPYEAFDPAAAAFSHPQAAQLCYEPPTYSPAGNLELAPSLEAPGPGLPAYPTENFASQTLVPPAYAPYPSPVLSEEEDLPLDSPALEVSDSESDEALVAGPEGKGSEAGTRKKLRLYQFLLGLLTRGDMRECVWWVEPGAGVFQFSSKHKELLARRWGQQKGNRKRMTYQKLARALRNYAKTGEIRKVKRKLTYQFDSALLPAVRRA
Sequence of HSF1 (Q00613 whole entry): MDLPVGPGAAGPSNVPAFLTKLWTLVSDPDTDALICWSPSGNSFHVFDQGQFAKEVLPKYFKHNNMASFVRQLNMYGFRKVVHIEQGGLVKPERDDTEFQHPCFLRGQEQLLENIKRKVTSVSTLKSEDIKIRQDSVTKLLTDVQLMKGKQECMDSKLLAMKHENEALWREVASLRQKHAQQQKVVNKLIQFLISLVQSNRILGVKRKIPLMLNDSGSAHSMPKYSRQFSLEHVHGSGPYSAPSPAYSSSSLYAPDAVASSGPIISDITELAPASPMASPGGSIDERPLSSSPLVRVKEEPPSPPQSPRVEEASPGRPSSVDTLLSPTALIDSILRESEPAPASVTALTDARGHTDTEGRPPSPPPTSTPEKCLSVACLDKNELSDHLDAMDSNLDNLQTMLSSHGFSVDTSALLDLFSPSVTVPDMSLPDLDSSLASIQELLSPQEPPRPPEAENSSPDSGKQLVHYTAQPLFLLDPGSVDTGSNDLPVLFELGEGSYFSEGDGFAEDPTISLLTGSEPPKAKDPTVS
Sequence of ETV1 (P50549 whole entry): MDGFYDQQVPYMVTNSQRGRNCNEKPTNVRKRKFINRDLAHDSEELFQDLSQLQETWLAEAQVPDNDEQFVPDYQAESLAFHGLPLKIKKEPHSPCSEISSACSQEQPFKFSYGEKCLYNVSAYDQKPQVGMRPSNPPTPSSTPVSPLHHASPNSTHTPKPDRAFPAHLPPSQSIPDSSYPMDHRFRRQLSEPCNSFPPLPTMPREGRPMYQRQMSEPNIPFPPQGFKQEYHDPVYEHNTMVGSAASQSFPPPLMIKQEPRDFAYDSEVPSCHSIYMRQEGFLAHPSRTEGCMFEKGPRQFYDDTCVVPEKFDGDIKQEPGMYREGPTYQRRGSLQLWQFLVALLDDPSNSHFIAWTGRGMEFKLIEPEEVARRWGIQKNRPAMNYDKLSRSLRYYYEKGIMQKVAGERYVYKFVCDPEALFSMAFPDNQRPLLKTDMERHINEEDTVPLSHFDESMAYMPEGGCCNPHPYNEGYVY
Sequence of ELF1 (P32519 whole entry): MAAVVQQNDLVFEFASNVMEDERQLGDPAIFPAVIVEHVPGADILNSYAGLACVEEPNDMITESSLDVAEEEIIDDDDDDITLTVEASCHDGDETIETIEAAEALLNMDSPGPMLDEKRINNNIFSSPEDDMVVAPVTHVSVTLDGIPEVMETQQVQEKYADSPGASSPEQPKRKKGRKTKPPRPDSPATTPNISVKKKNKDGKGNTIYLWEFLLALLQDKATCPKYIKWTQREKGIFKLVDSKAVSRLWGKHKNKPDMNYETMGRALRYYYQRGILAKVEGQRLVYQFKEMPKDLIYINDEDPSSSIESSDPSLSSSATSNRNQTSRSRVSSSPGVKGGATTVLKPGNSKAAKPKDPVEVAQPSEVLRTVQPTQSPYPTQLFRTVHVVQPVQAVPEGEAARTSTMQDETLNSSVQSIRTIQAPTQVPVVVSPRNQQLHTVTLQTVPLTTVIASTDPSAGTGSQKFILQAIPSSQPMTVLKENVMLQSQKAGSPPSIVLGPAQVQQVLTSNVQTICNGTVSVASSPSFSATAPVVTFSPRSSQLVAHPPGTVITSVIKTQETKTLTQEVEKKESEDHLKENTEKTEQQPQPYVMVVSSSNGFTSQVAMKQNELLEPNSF
Sequence of ETV5 (P41161 whole entry): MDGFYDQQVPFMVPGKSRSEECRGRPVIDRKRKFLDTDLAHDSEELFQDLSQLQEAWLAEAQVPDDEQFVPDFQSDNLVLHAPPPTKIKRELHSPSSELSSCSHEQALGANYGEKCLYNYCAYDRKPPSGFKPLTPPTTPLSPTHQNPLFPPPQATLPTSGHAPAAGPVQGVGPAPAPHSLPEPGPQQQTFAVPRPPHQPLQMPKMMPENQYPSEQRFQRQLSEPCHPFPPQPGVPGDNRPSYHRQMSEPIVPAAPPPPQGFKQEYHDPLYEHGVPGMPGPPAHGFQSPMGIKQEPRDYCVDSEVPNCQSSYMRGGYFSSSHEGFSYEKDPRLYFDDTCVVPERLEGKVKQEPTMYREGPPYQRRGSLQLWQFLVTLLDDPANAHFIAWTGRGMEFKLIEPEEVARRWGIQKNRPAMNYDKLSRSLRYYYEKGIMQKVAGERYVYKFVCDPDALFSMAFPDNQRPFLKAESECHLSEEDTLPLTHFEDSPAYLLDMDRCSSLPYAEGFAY
Sequence of ELF4 (Q99607 whole entry): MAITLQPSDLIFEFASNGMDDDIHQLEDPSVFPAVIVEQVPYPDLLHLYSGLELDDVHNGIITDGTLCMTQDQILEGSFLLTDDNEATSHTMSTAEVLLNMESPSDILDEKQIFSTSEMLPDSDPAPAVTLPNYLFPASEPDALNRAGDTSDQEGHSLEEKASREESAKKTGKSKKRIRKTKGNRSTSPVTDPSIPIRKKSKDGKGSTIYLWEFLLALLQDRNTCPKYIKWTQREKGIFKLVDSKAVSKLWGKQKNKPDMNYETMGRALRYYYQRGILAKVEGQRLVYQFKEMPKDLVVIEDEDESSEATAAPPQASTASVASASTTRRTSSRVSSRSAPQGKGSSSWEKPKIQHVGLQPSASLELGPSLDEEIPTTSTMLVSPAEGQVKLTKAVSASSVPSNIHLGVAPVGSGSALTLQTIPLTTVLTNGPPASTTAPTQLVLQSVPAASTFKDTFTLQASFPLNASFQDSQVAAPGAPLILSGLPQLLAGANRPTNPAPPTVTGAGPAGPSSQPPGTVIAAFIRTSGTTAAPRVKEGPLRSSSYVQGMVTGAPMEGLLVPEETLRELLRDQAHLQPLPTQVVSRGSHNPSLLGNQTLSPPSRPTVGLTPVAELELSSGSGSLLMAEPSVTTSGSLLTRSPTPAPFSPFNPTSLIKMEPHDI

For CTCGGT, the binding signal (FLI1) was 1.12 fold enrichment (6-mer frequency, TF over GST control), the binding signal (GABPA) was 1.09 fold enrichment (6-mer frequency, TF over GST control) and the binding signal (ERG) was 1.04 fold enrichment (6-mer frequency, TF over GST control). The binding signal (ELF1) was 1.17 fold enrichment (6-mer frequency, TF over GST control), the binding signal (EHF) was 1.07 fold enrichment (6-mer frequency, TF over GST control) and the binding signal (SPI1) was 1.1 fold enrichment (6-mer frequency, TF over GST control). For the same sequence, the binding signal (SPIB) was 1.21 fold enrichment (6-mer frequency, TF over GST control), the binding signal (FEV) was 1.01 fold enrichment (6-mer frequency, TF over GST control) and the binding signal (ETV5) was 1.1 fold enrichment (6-mer frequency, TF over GST control). The binding signal (HSF1) was 1.04 fold enrichment (6-mer frequency, TF over GST control), the binding signal (SPIC) was 1.06 fold enrichment (6-mer frequency, TF over GST control) and the binding signal (ELF4) was 1.09 fold enrichment (6-mer frequency, TF over GST control). The binding signal (ELK4) was 1.12 fold enrichment (6-mer frequency, TF over GST control), the binding signal (ETV2) was 1.19 fold enrichment (6-mer frequency, TF over GST control) and the binding signal (ELF3) was 1.16 fold enrichment (6-mer frequency, TF over GST control). The binding signal (ETV1) was 1.15 fold enrichment (6-mer frequency, TF over GST control).

Reference: publication PMC7862700, “An all-to-all approach to the identification of sequence-specific readers for epigenetic DNA modifications on cytosine”
